Assay results taken from PubChem BioAssay AID430 (Sanford-Burnham Center for Chemical Genomics, 2006).
About 1,100 (1.7%) of roughly 63,000 compounds were called active. The list comes from a sample in which actives are over-represented; it also holds similar structures and randomly drawn compounds. Entries with a potency or affinity are not part of this list. Unmarked numbers belong to inactive results. No stated cut-off is given here; in the data, active means cytotoxicity above about 50%; inactive means the rest.

experiment: cytotoxicity in HPDE-C7 cells, cell-based, fluorescence, HTS (AID 430); settings: HPDE-C7 pancreatic duct cells viability, at 10 µM, hits give high values;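 further: cells exposed to compound for 48 hours before viability readout; 0% = vehicle and 100% = reference cytotoxic drug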

SMILES	cytotoxicity
CCn1c2ccccc2c2nnc(SCC(=O)NC(C(=O)OC)C(C)C)nc21 (centres undefined)	0.5%
CC(=O)C1=C(C)NC(SCC(=O)c2ccc(Cl)cc2Cl)=C(C#N)C1c1ccco1 (centres undefined)	40.9%
Cc1ccc(-n2ncc3c(NCc4ccco4)ncnc32)c(C)c1	-6.7%
O=C1CN(C(=O)COC(=O)COc2ccc3c(c2)CCC3)c2ccccc2N1	2.9%
Cc1nc(N)sc1-c1csc(Nc2ccccc2)n1	36.2%
Cc1cccc(-n2ncc3c(NCc4ccco4)ncnc32)c1	64.1% (active)
CC(NC(=O)c1noc2c1CCCC2)c1ccccc1 (centres undefined)	4.7%
Cc1cc(=O)[nH]c(-n2nc(C)cc2C)n1	-1.2%
C[C@]12CC[C@@H]3c4ccc(O)cc4CC[C@H]3[C@@H]1CCC2=O	12.1%
COc1ccc(NC(=O)N2CCCC(c3nc(-c4ccc(C(C)C)cc4)no3)C2)cc1 (centres undefined)	56.3% (active)
CN1CCN(c2nc(-c3cccs3)cc(C(F)(F)F)n2)CC1	1.7%
CCC(C)(C)n1nnnc1C(C(C)C)N1CCC(C(N)=O)CC1 (centres undefined)	5.6%
O=C1NC2(CCCC2)N=C1c1ccc(Cl)cc1	-2.7%
CCOC(=O)c1ccc(N=c2sc(C(=O)OC)cc(=O)n2Cc2ccco2)cc1	116% (active)
CCCn1c(NC(=O)c2ccc(C)cc2)nc2ccccc21	-34.1%
O=S(=O)(Nc1ccc2c(c1)OCCO2)c1cccc2cccnc12	-0.7%
CCS(=O)(=O)CCSc1nc2ccccc2o1	-9.3%
O=C(NCC(c1cccnc1)N1CCOCC1)c1cccs1 (centres undefined)	-33.1%
COc1ccc(-c2nnc(SCC(=O)Nc3cc(C)on3)n2C)cc1OC	-16.6%
CCCCSCCCNC(=O)CS(=O)Cc1nc(-c2cccc(C)c2)oc1C (centres undefined)	-17.4%

SMILES	cytotoxicity
CCOC(=O)c1sc2c(c1C)c(=O)c(C(=O)OCC)cn2CC	1.7%
CC1(C)CC(=O)C=C(Nc2ccccc2F)C1	1.2%
COc1cccc(OC)c1-c1nn2c(-c3ccccc3Cl)nnc2s1	19.8%
CCCCOCCCNC(=O)c1c(-c2ccccc2)noc1C	6.3%
O=C(Nc1c(F)cc(F)cc1Br)c1ccco1	0.6%
CCSc1nc(C)c(CC)c(C)c1C(N)=O	1.9%
Cc1cc(Cl)ccc1OCCCC(N)=O	-4.7%
CC1(C)Cc2c(C#N)c(N3CCOCC3)nc(Cc3ccccc3)c2CO1	46.8%
CC(=O)c1c(C)[nH]c(C(=O)N2CCN(c3ncccn3)CC2)c1C	2.1%
Cc1nc(N2CCCC2)c2nnn(Cc3ccccc3Cl)c2n1	-10.9%
O=C(COC(=O)C1(c2ccccc2F)CCCC1)NC1CCS(=O)(=O)C1 (centres undefined)	-14.8%
CCCN(CC1CC1)C(=O)Nc1ccccc1C	-9.7%
O=C(O)c1cc(C(=O)O)c(-c2ccccc2)c(C(=O)O)c1	-22.6%
O=c1c2ccccc2oc2ncccc12	-24.9%
CCn1ncc(C2=NOC(C(=O)Nc3cccnc3)C2)c1C (centres undefined)	-4.8%
Cc1nn(C(C)(C)C)c(OC(=O)C2CCCC2)c1S(=O)(=O)c1ccccc1	-9.3%
COc1ccc2[nH]c(=O)c(CN(C3CCCCC3)C(c3nnnn3Cc3ccco3)C(C)C)cc2c1 (centres undefined)	21.5%
Cc1cc(O)ccc1Nc1nc(-c2sc(N)nc2C)cs1	1.6%
C=CCn1c(=O)c(C(=O)Nc2nnc(C)s2)c(O)c2ccccc21	7.8%
CCCCOC(=O)c1ccc(NC(=O)c2ccoc2C)cc1	3.4%

SMILES	cytotoxicity
Cc1ccc(Cl)cc1N1CCN(Cc2nc3c(c(=O)[nH]c(=O)n3C)n2Cc2ccccc2F)CC1	112% (active)
Nc1nc(-c2ccccc2Br)cs1	11.7%
Cc1csc2ncc(C(=O)Nc3ccccc3Cl)c(=O)n12	-6.7%
O=C(CSc1ncc(-c2ccc(F)cc2)n1Cc1ccco1)Nc1ccc2c(c1)OCO2	72.6% (active)
COc1ccc(NC(=O)c2ccc(Cl)c(S(=O)(=O)N3CCc4ccccc4C3)c2)cn1	86.5% (active)
CCCCn1c(=O)[nH]c2ccccc21	9.9%
C/C=C(/C(=C/C)c1ccc(O)cc1)c1ccc(O)cc1	106% (active)
O=C(O)c1cccnc1Oc1ccccc1	-7%
Cn1c(C(=O)N2CCN(c3ccc(Cl)cc3)CC2)cc2c(=O)n(C)c3ccccc3c21	6.6%
O=C(O)c1ccc(NS(=O)(=O)c2ccc3c(c2)OCCO3)cc1	0.3%
Cc1cc(N2C(=O)C(=O)/C(=C(/O)c3ccc(F)cc3)C2c2ccc(F)cc2)no1 (centres undefined)	23.3%
Cc1ccc(C(=O)NCc2ccc3c(c2)OCO3)cc1S(=O)(=O)N1CCOCC1	-5.3%
Cn1c(=O)c(C(=O)NC2CCCCCCC2)c(O)c2ccccc21	9.6%
O=C(CC1SC(=Nc2ccccc2)N(CCCCO)C1=O)NCc1ccccc1 (centres undefined)	-10.8%
O=C(c1ccco1)c1nnn(Cc2ccccc2)c1-c1ccccc1	-7.7%
Cc1ccc(C(=O)CSC2=C(C#N)C(c3ccco3)C3=C(CC(C)(C)CC3=O)N2)cc1 (centres undefined)	7.1%
O=C1NC(NS(=O)(=O)c2ccccc2)(C(F)(F)F)C(=O)N1Cc1cccnc1 (centres undefined)	-8.4%
Cc1ccc(-n2c(SCC(=O)Nc3ccc4c(c3)OCO4)nnc2-c2ccoc2C)cc1	36.3%
CCCN(CCC)S(=O)(=O)c1ccc(C(=O)Nc2nnc(-c3cc(OC)cc(OC)c3)o2)cc1	47.5%
